Assay results published in PMC5540273 (PLoS ONE, 2017).

The molecules below were run on TNNI3K.
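Note: kd values determined as follow-up on hits from a single-replicate KINOMEscan panel screen.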

Structure (SMILES) | Kd [nM]
Nc1ncnc2c1ncn2-c1cccc(F)c1 [SKF-97560] | > 10000
COc1ccc(Nc2nccc(N3CCC(NS(=O)(=O)c4ccc(NC(C)=O)cc4)C3)n2)cc1 (stereo not shown) [GSK1379729] | > 10000
Nc1nc(-c2ccccc2F)c(-c2ccnc3ccccc23)s1 [GW560459] | > 10000

What follows are molecules tested on TYK2(JH1domain-catalytic).

Structure (SMILES) | Kd [nM]
COc1ccc(Nc2nccc(N3CCC(NS(=O)(=O)c4ccc(NC(C)=O)cc4)C3)n2)cc1 (stereo not shown) [GSK1379729] | 86
COc1cc(Nc2nccc(N3CCC(NC(=O)C4COc5ccccc5O4)C3)n2)cc(OC)c1OC (stereo not shown) [GSK1379761] | 1500
COc1cccc(-n2cnc3c(N)ncnc32)c1 [SKF-97416] | > 10000

These molecules were tested on T1, VPS34.
T1 construct: gene PIK3C3

Structure (SMILES) | Kd [nM]
Cc1nn2c(=O)cc(N3CCOCC3)nc2n1Cc1cccc(Cl)c1Cl [GSK2342769] | 0.43
O=c1cc(N2CCOCC2)nc2n(Cc3ccc(F)c(Cl)c3)ccn12 [GSK2297099] | 15
COc1ccc(Nc2nccc(N3CCC(NS(=O)(=O)c4ccc(NC(C)=O)cc4)C3)n2)cc1 (stereo not shown) [GSK1379729] | 97
Cc1ccccc1COc1cc(-n2cnc3cc(Cl)ccc32)sc1C(N)=O [GW813349] | > 10000
